The record followed here is PubChem BioAssay (NCI).

The panel holds about 83,000 compounds, 20% with a hit somewhere; the sample as a whole holds those more often.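 Note: values are percent growth. 100 is the growth of untreated cells, values between 100 and 0 indicate rising inhibition; between -100 and 0 indicates cell death.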 A number with no mark means an inactive call. Active and inactive are the calls of the source. Rule for the calls: active = growth percent below 10; inactive = the rest.

Test in all cases: NCI-60 one-dose screen, 48 h (100 = growth as untreated, 0 = no growth, -100 = all killed)
The subject of one test is EKVX NSCLC. Conditions: 10 µM unless noted.
The subject of a further test is SN12C renal. Particulars: 10 µM unless noted.
Another test relates to UO-31 renal. Conditions: 10 µM unless noted.
The next test concerns TK-10 renal. Particulars: 10 µM unless noted.
A further test relates to ACHN renal. Particulars: 10 µM unless noted.
In a further test the test system is CAKI-1 renal. Conditions: 10 µM unless noted.
The subject of a further test is A498 renal. Particulars: 10 µM unless noted.
Another test has as its system CCRF-CEM leukemia. Particulars: 10 µM unless noted.
Another test relates to SR leukemia. Particulars: 10 µM unless noted.
For a further test, the system named is RPMI-8226 leukemia. Conditions: 10 µM unless noted.
In a further test the test system is OVCAR-8 ovarian. Conditions: 10 µM unless noted.
Another test relates to OVCAR-5 ovarian. Particulars: 10 µM unless noted.
The subject of another test is OVCAR-4 ovarian. Conditions: 10 µM unless noted.
The test system of a further test is SK-OV-3 ovarian. Particulars: 10 µM unless noted.
Another test concerns OVCAR-3 ovarian. Conditions: 10 µM unless noted.
For another test, the system named is HS 578T breast. Particulars: 10 µM.
For another test, the system named is NCI/ADR-RES ovarian. Particulars: 10 µM unless noted.
A further test deals with MOLT-4 leukemia. Conditions: 10 µM unless noted.
A further test has as its system IGROV1 ovarian. Conditions: 10 µM unless noted.
The subject of a further test is SK-MEL-2 melanoma. Conditions: 10 µM unless noted.

For `COc1cc2c(cc1OC)C(=O)OC2`, the growth in the test on EKVX NSCLC was 108%; in the test with SN12C renal, 99.8%; in the test with UO-31 renal, 101%; in the test with TK-10 renal it was 123%; in the test with ACHN renal it was 103%; in the test on CAKI-1 renal, 55.6%. Moreover, the growth in the test on A498 renal was 109%; in the test on CCRF-CEM leukemia, 124%; in the test with SR leukemia, 106%; with RPMI-8226 leukemia, 367%; in the test on OVCAR-8 ovarian, 101%; in the test on OVCAR-5 ovarian it was 100%. For the same compound, the growth was 108% in the test with OVCAR-4 ovarian; 124% with SK-OV-3 ovarian; 110% in the test on OVCAR-3 ovarian; 109% in the test with HS 578T breast; 119% in the test with NCI/ADR-RES ovarian.
Turning to `CS(=O)(=O)Nc1cc(-c2cc3ncc(C#N)c(Nc4ccc(Oc5ccccc5)c(Cl)c4)c3s2)cnc1Cl`, the growth with EKVX NSCLC was 58.1%; in the test with SN12C renal, 45.7%; with UO-31 renal, 22.6%; with TK-10 renal it was 45.4%; in the test on ACHN renal, 39.2%; with CAKI-1 renal it was 19.4%. Moreover, the growth is -15.2% (active) in the test with A498 renal; 38.3% in the test on CCRF-CEM leukemia; 36.9% in the test with MOLT-4 leukemia; 20.5% with SR leukemia; 62.7% with RPMI-8226 leukemia; 50.6% in the test on OVCAR-8 ovarian. The growth with OVCAR-5 ovarian was 75.9%; in the test with OVCAR-4 ovarian, 57.6%; in the test on SK-OV-3 ovarian, 43.4%; in the test on IGROV1 ovarian, 11%; with OVCAR-3 ovarian it was 50.7%; in the test on NCI/ADR-RES ovarian, 72.2%.
`O=c1cc(-c2ccc3c(c2)OCCO3)oc2cc(Cl)ccc12`: the growth is 28.1% in the test on EKVX NSCLC; 26% in the test with SN12C renal; -72.2% (active) with UO-31 renal; -78.2% (active) in the test with TK-10 renal; -70.1% (active) in the test on ACHN renal; 4.01% (active) with CAKI-1 renal. Moreover, the growth in the test with A498 renal is 8.97% (active); in the test on CCRF-CEM leukemia it was 97%; in the test with MOLT-4 leukemia, 101%; with RPMI-8226 leukemia, 28.8%; in the test with OVCAR-8 ovarian, 13.5%; with OVCAR-5 ovarian, 32.8%. The growth in the test with OVCAR-4 ovarian is -12.5% (active); in the test on SK-OV-3 ovarian, 2.04% (active); in the test with IGROV1 ovarian it was -9.4% (active); in the test on OVCAR-3 ovarian it was -40.2% (active); in the test on HS 578T breast, 41.2%; with NCI/ADR-RES ovarian, 38.2%.
As for `C=C1NC(=O)C(C(C)CC)NC(=O)C2CSCC(NC(=O)CCC(=O)O)C(=O)NC(Cc3ccccc3)C(=O)NC(C)C(=O)NC(CC(C)CC)C(=O)NC(C(=O)NC(Cc3ccccc3)C(=O)N3CCCC3C(=O)N2)C(C)OC(=O)C(CO)NC(=O)C(C(O)COC)N(C)C(=O)C(C(C)C)NC(=O)C(CC(C)CC)NC1=O` (configuration not stated), the growth is 30.4% [6 µM] with EKVX NSCLC; 31.4% [6 µM] in the test with SN12C renal; 57.4% [6 µM] with UO-31 renal; 60.2% [6 µM] in the test on TK-10 renal; 37.4% [6 µM] with ACHN renal; 33.1% [6 µM] in the test on CAKI-1 renal. Moreover, the growth in the test with A498 renal is -11.8% [6 µM] (active); with CCRF-CEM leukemia, 18.6% [6 µM]; in the test with MOLT-4 leukemia it was 16.9% [6 µM]; with SR leukemia, 12.5% [6 µM]; with RPMI-8226 leukemia it was 25.3% [6 µM]; in the test with OVCAR-8 ovarian it was 12.9% [6 µM]. The growth was 44.9% [6 µM] with OVCAR-5 ovarian; 55.6% [6 µM] in the test with OVCAR-4 ovarian; 39% [6 µM] with SK-OV-3 ovarian; 30.9% [6 µM] with IGROV1 ovarian; 12.4% [6 µM] in the test on OVCAR-3 ovarian; 9.55% [6 µM] (active) in the test with NCI/ADR-RES ovarian.
For `Cc1cc2nc3c(=O)[nH]c(=O)nc-3n(CC=O)c2cc1C`, the growth was 95.6% in the test on EKVX NSCLC; 97.7% in the test on SN12C renal; 106% in the test on UO-31 renal; 111% in the test with TK-10 renal; 105% in the test with ACHN renal; 64.8% in the test with CAKI-1 renal. In addition, the growth in the test on A498 renal was 116%; in the test with CCRF-CEM leukemia it was 160%; with MOLT-4 leukemia it was 109%; with SR leukemia, 129%; in the test with RPMI-8226 leukemia it was 140%; with OVCAR-8 ovarian, 121%. Further, the growth was 96.2% in the test with OVCAR-5 ovarian; 100% in the test with OVCAR-4 ovarian; 106% in the test on SK-OV-3 ovarian; 88.7% in the test on IGROV1 ovarian; 106% in the test on OVCAR-3 ovarian; 101% in the test on HS 578T breast. The growth with NCI/ADR-RES ovarian is 111%.
For the compound `C/C(=N\OC(=O)Nc1ccccc1)c1ccccc1`, the growth in the test with SK-MEL-2 melanoma was 111%; with SN12C renal it was 94.8%; in the test with UO-31 renal, 88.7%; with TK-10 renal, 115%; in the test with CAKI-1 renal it was 114%; with A498 renal, 39.4%. Moreover, the growth with CCRF-CEM leukemia was 99.1%; with MOLT-4 leukemia, 94%; in the test on SR leukemia, 81.5%; in the test on RPMI-8226 leukemia, 99.1%; in the test with OVCAR-8 ovarian, 106%; in the test on OVCAR-5 ovarian, 98.4%. For the same compound, the growth is 92.9% in the test on OVCAR-4 ovarian; 115% in the test with SK-OV-3 ovarian; 106% with IGROV1 ovarian; 108% in the test with OVCAR-3 ovarian; 85.1% in the test with HS 578T breast; 107% in the test with NCI/ADR-RES ovarian.
On to `CC(=O)Nc1ccc(Cl)cc1Cl`, for which the growth with EKVX NSCLC was 89.9%; in the test on SN12C renal it was 101%; in the test with UO-31 renal, 76.2%; in the test with TK-10 renal, 112%; in the test with ACHN renal, 106%; with CAKI-1 renal, 73.4%. The growth in the test with A498 renal was 116%; in the test with CCRF-CEM leukemia, 145%; with MOLT-4 leukemia it was 71.3%; with SR leukemia, 44.3%; in the test on RPMI-8226 leukemia, 121%; in the test with OVCAR-8 ovarian, 97.6%. Further, the growth is 102% in the test with OVCAR-5 ovarian; 105% with OVCAR-4 ovarian; 108% with SK-OV-3 ovarian; 60.8% in the test with IGROV1 ovarian; 118% in the test on OVCAR-3 ovarian; 178% in the test on HS 578T breast. The growth in the test on NCI/ADR-RES ovarian was 115%.
